These results are taken from PubChem BioAssay (NCATS).

SMILES strings stand for the structures. Inconclusive results are not listed. A number with no mark means an inactive call. Activity calls are given as the source filed them. The call rests on the fitted dose curve; in most records, active means well fitted inhibition curve with a large enough effect; inconclusive means small, poorly fitted or top-dose-only effect; inactive means flat fitted curve, though single readings scatter.
On the % scale 0 is the no-effect control and ±100 the full control effect.

This experiment concerns NIH3T3. The experiment in a line: Cytotoxic Profiling of Annotated Libraries Using Quantitative High-Throughput Screening (AID 1296008). Further: nearly all actives have a fitted effect of over 60% in size. Particulars: Five cell lines viability, CellTiter-Glo ATP luminescence, 48-72 h; max response: active compounds read low. The gist of the method:
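Cells exposed to compounds for 48 or 72 hr at 37 degrees Celsius. Viability read as ATP-coupled luminescence with CellTiter-Glo after 10 min at room temperature.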
On the technique in general: In ATP-based viability assays light output follows the ATP content of the culture.
As to `CC12CCC3C(C)(C)C(O)CCC3(C)C1Cc1c(oc(C(=O)O)cc1=O)O2` (centres undefined), the max response is 1.94%.

On to `Cc1cc(O)cc(Oc2cc(C)c(C(=O)O)c(O)c2)c1`, for which the max response is 4.83%.

With `C[C@@H]1O[C@@H](O[C@@H]2[C@@H](O)[C@H](O[C@@H]3[C@@H](O)[C@@H](O)[C@H](O[C@H]4[C@H](OC(=O)[C@]56CCC(C)(C)C[C@H]5C5=CCC7[C@@]8(C)C[C@H](O)[C@H](O[C@@H]9O[C@@H](C)[C@H](O)[C@@H](O)[C@H]9O)[C@@](C)(CO)C8CC[C@@]7(C)[C@]5(C)C[C@H]6O)O[C@H](C)[C@H](O)[C@@H]4O)O[C@H]3C)OC[C@H]2O)[C@H](O)[C@H](O)[C@H]1O` (some centres undefined), the outcome was inactive.

With `CC1CCC2(O1)C(C)(C)CC(O[C@@H]1O[C@H](CO[C@@H]3OC[C@](O)(CO)[C@H]3O)[C@@H](O)[C@H](O)[C@H]1O)CC2(C)O` (some centres undefined), the result was inactive.

For the compound `C[C@@]12C[C@]3(O)O[C@H](O1)[C@]1(COC(=O)c4ccccc4)[C@H]3C[C@@]12O[C@@H]1O[C@H](COC(=O)c2ccccc2)[C@@H](O)[C@H](O)[C@H]1O`, the max response is 1.22%.

With `C=C1CC[C@H]2[C@@H](/C=C(\C)C(=O)[C@@]3(OC(C)=O)C[C@H](C)[C@H](OC(C)=O)[C@@H]3[C@H]1OC(C)=O)C2(C)C`, the compound was classed as inactive.

In the case of `NCc1c[nH]c(=S)n1C1CCc2c(F)cc(F)cc2C1` (centres undefined), the call was inactive.

For `C/C=C/C1=CC2=CC(=O)C(C)(O)C(OC(=O)c3c(C)cc(O)cc3O)C2CO1` (centres undefined), the result was inactive.

Turning to `O=C1NC(=Nc2ccccc2F)S/C1=C\c1ccc(C(=O)O)cc1`, the max response is -1.07%.
